# Measurements reported in the supplement of paper PMC12067093, “Discovery and optimisation of a covalent ligand for TRIM25 and its application to targeted protein ubiquitination” (Chemical Science, 2025).
# The full data set covers some 21,000 targets. This sample favours those with the largest changes.
# Molecular target: HPRT1_P00492_66_EMGGHHIVALCVLK (UniProt P00492)
# Test: probe-labelled cysteine peptide fold change vs DMSO (competition) (log2 fold change); higher = less target engagement (more negative = stronger competition)
# Conditions: THP-1, incubation time: 4 h
# 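Note: competitive chemoproteomic profiling in live THP-1 cells with an iodoacetamide desthiobiotin (IA-DTB) probe, comparing probe-labelled peptide intensities in compound-treated cells against DMSO-treated controls.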
# Sequence of UniProt P00492 (P00492 whole entry, looked up): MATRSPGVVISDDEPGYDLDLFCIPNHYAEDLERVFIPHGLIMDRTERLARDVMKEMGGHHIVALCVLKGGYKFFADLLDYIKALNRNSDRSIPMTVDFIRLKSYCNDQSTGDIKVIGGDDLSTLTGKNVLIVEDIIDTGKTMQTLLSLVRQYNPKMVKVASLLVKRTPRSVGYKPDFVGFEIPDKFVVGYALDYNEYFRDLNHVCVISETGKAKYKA
compound,measurement,setting,value
CC1Cc2ccccc2N1C(=O)C1CCCN(C(=O)CCl)C1 (mixture of isomers) [TRIM25 ligand 11 (diastereomer mixture)],probe-labelled cysteine peptide fold change,10 µM,-0.135
same,probe-labelled cysteine peptide fold change,50 µM,0.123
